# Experimental data: PubChem BioAssay AID624490 (Broad Institute, 2012)
# Potency and affinity values are given separately. A number with no mark means an inactive call.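 The calls were made as follows: active = compounds whose fitted half-maximal drop in cell ATP occurs at no more than twice the top tested dose; inconclusive = flat moderate signal drop, or unreliable curve fit; inactive = the rest.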
# Experiment: viability loss in MITF-independent A375 cells – cell-based, CellTiter-Glo luminescence, dry powder, set 7, counter-screen for MITF inhibitor project, dose response (AID 624490)
# Conditions: ATP luminescence (CellTiter-Glo), 24 h; series mostly up to 35 µM; activity change, negative = cytotoxicity: at the top concentration
row,SMILES,"activity change, negative = cytotoxicity [%]"
1,O=C1C(Nc2ccccc2)=C(c2ccccc2)C(=O)c2ccccc21,-0.601
2,NC1=C(NS(=O)(=O)c2ccc(Br)s2)C(=O)c2ccccc2C1=O,3.52
3,NC1=C(NS(=O)(=O)c2ccc(Br)cc2)C(=O)c2ccccc2C1=O,1.24
